Data as given in PubChem BioAssay (NCI).
Compounds without any hit were thinned out: in the full panel of roughly 83,000, 20% have a hit.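 Growth was measured after 48 h exposure to one concentration of compound in 96-well plates. Values under 10 count as active.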 Active and inactive are the calls of the source.

Assays:
Test in all cases: NCI-60 one-dose screen, 48 h (100 = growth as untreated, 0 = no growth, -100 = all killed)
Conditions in all cases: 10 µM
OVCAR-8 ovarian = tested on: OVCAR-8 ovarian
OVCAR-5 ovarian = tested on: OVCAR-5 ovarian
OVCAR-4 ovarian = tested on: OVCAR-4 ovarian
SK-OV-3 ovarian = tested on: SK-OV-3 ovarian
IGROV1 ovarian = tested on: IGROV1 ovarian
OVCAR-3 ovarian = tested on: OVCAR-3 ovarian
HS 578T breast = tested on: HS 578T breast
T-47D breast = tested on: T-47D breast
BT-549 breast = tested on: BT-549 breast
MDA-MB-435 melanoma = tested on: MDA-MB-435 melanoma
SW-620 colon = tested on: SW-620 colon
MCF7 breast = tested on: MCF7 breast
HCT-116 colon = tested on: HCT-116 colon
HCC-2998 colon = tested on: HCC-2998 colon
KM12 colon = tested on: KM12 colon
NCI/ADR-RES ovarian = tested on: NCI/ADR-RES ovarian
RPMI-8226 leukemia = tested on: RPMI-8226 leukemia
SR leukemia = tested on: SR leukemia

Measured: growth

NC(N)=N/N=C(\N=Nc1ccccc1)c1ccc(Cl)cc1
inactive: OVCAR-8 ovarian 26.2% | OVCAR-5 ovarian 24.9% | OVCAR-4 ovarian 51.8% | SK-OV-3 ovarian 55.5% | IGROV1 ovarian 46.3% | OVCAR-3 ovarian 12.6% | HS 578T breast 65.2% | T-47D breast 20.4% | BT-549 breast 67.2% | SW-620 colon 12.7% | MCF7 breast 23.8% | HCT-116 colon 15% | HCC-2998 colon 11% | KM12 colon 20.8%
active: MDA-MB-435 melanoma 5.69%

Cc1cn(-c2cc(F)cc(NC(=O)c3ccc(C)c(Nc4nccc(-c5cccnc5)n4)c3)c2)cn1
inactive: OVCAR-8 ovarian 31.6% | OVCAR-5 ovarian 45.2% | HS 578T breast 38.5% | NCI/ADR-RES ovarian 59.9% | SW-620 colon 40.5% | MCF7 breast 16.8% | HCC-2998 colon 101% | KM12 colon 15.6%
active: OVCAR-4 ovarian -41.7% | SK-OV-3 ovarian 2.64% | OVCAR-3 ovarian -30.9% | T-47D breast 3.22% | BT-549 breast -27.3% | HCT-116 colon 6.97%

COc1ccccc1N1CCCSC1=Nc1ccccc1
inactive: RPMI-8226 leukemia 43.6% | OVCAR-8 ovarian 104% | OVCAR-5 ovarian 93.9% | OVCAR-4 ovarian 151% | SK-OV-3 ovarian 113% | OVCAR-3 ovarian 94.1% | HS 578T breast 117% | NCI/ADR-RES ovarian 103% | T-47D breast 107% | MDA-MB-435 melanoma 103% | SW-620 colon 103% | MCF7 breast 98.6% | HCT-116 colon 79.2% | HCC-2998 colon 108% | KM12 colon 91.7%

CC(C)(C)c1nn(-c2ccccc2)c2c1CC1(CN2Cc2ccc(Cl)cc2)C(=O)c2ccccc2C1=O
inactive: RPMI-8226 leukemia 59.5% | OVCAR-8 ovarian 105% | OVCAR-5 ovarian 103% | OVCAR-4 ovarian 72.9% | SK-OV-3 ovarian 93.3% | OVCAR-3 ovarian 78.1% | HS 578T breast 110% | NCI/ADR-RES ovarian 84.3% | T-47D breast 75.5% | BT-549 breast 81.4% | SW-620 colon 85.6% | MCF7 breast 82.4% | HCT-116 colon 52.6% | HCC-2998 colon 91.4% | KM12 colon 89.6%

O=C(c1ccccc1)N(C(=O)c1ccccc1)N1CCCC1
inactive: RPMI-8226 leukemia 103% | OVCAR-5 ovarian 99.3% | OVCAR-4 ovarian 106% | OVCAR-3 ovarian 110% | HS 578T breast 105% | NCI/ADR-RES ovarian 102% | T-47D breast 99.9% | BT-549 breast 105% | MDA-MB-435 melanoma 116% | SW-620 colon 100% | MCF7 breast 105% | HCT-116 colon 106% | KM12 colon 107%

Cc1ccc(C(SCC(N)C(=O)O)(c2ccc(C)cc2)c2ccc(C)cc2)cc1 (centres undefined)
inactive: OVCAR-5 ovarian 38.6% | OVCAR-4 ovarian 47.8% | SK-OV-3 ovarian 26% | NCI/ADR-RES ovarian 57.8% | T-47D breast 27.2% | SW-620 colon 20.5%
active: RPMI-8226 leukemia -36.6% | OVCAR-8 ovarian 7.22% | OVCAR-3 ovarian -42.6% | HS 578T breast -15.3% | MDA-MB-435 melanoma -59.8% | MCF7 breast 9.12% | HCT-116 colon -25.5% | HCC-2998 colon 1.38% | KM12 colon 0.314%

CSc1nc(S(C)(=O)=O)nc2[nH]c(=O)[nH]c12
inactive: RPMI-8226 leukemia 123% | OVCAR-8 ovarian 108% | OVCAR-5 ovarian 96.3% | OVCAR-4 ovarian 117% | SK-OV-3 ovarian 115% | OVCAR-3 ovarian 115% | HS 578T breast 111% | NCI/ADR-RES ovarian 110% | T-47D breast 112% | BT-549 breast 102% | SW-620 colon 111% | MCF7 breast 109% | HCT-116 colon 99.1% | KM12 colon 118%

COc1ccc(-c2nn(-c3cccc(Cl)c3)cc2-c2c(C#N)c(N)n(N)c(=O)c2C#N)cc1
inactive: OVCAR-8 ovarian 73.3% | OVCAR-5 ovarian 84.4% | OVCAR-4 ovarian 89.3% | SK-OV-3 ovarian 95% | OVCAR-3 ovarian 72.4% | HS 578T breast 58.2% | NCI/ADR-RES ovarian 90.4% | T-47D breast 48.7% | BT-549 breast 58% | SW-620 colon 83% | MCF7 breast 47.5% | HCT-116 colon 45.7% | HCC-2998 colon 93.4% | KM12 colon 62.3%

CC(=O)COc1ccc(Cl)cc1Cl
inactive: RPMI-8226 leukemia 86.7% | OVCAR-8 ovarian 107% | OVCAR-5 ovarian 112% | OVCAR-4 ovarian 116% | SK-OV-3 ovarian 122% | OVCAR-3 ovarian 120% | HS 578T breast 117% | NCI/ADR-RES ovarian 111% | T-47D breast 98.7% | BT-549 breast 111% | MDA-MB-435 melanoma 102% | SW-620 colon 97.2% | MCF7 breast 104% | HCT-116 colon 99.1% | HCC-2998 colon 109%

O=[N+]([O-])c1ccc(NCSc2ccc(Cl)cc2)cc1
inactive: RPMI-8226 leukemia 91.8% | OVCAR-8 ovarian 97% | OVCAR-5 ovarian 106% | OVCAR-4 ovarian 117% | SK-OV-3 ovarian 109% | OVCAR-3 ovarian 106% | NCI/ADR-RES ovarian 102% | T-47D breast 92.8% | BT-549 breast 71.5% | MDA-MB-435 melanoma 109% | MCF7 breast 95% | HCT-116 colon 86.3%

Cc1c(C(N)=O)sc2c1c(=O)n(Cc1ccccc1)c1nnc(-c3ccc(Br)cc3)n21
active: OVCAR-8 ovarian 0.274% | NCI/ADR-RES ovarian 6.12%
inactive: RPMI-8226 leukemia 12.1% | OVCAR-5 ovarian 48.6% | OVCAR-4 ovarian 40.2% | SK-OV-3 ovarian 33.2% | OVCAR-3 ovarian 49.5% | HS 578T breast 73.6% | T-47D breast 20.9% | BT-549 breast 22.6% | MDA-MB-435 melanoma 39% | MCF7 breast 21.5% | HCT-116 colon 12.4% | HCC-2998 colon 25% | KM12 colon 25.6%

CN(C)c1nc(N)c2nccnc2n1
inactive: RPMI-8226 leukemia 110% | OVCAR-8 ovarian 110% | OVCAR-5 ovarian 100% | OVCAR-4 ovarian 104% | SK-OV-3 ovarian 110% | OVCAR-3 ovarian 105% | HS 578T breast 105% | NCI/ADR-RES ovarian 99.2% | T-47D breast 104% | BT-549 breast 104% | MDA-MB-435 melanoma 106% | SW-620 colon 99.2% | MCF7 breast 96% | HCT-116 colon 104% | KM12 colon 101%

CCCCCCCCCCCC[n+]1c(C)cc(N)c2ccccc21
inactive: OVCAR-5 ovarian 31.7% | OVCAR-4 ovarian 15.1% | OVCAR-3 ovarian 18%
active: RPMI-8226 leukemia -28.4% | OVCAR-8 ovarian 3.24% | SK-OV-3 ovarian -2.73% | T-47D breast -14% | BT-549 breast -29.7% | MDA-MB-435 melanoma -6.75% | MCF7 breast -0.77% | HCT-116 colon -4.63%

COc1ccc(-c2cc(-c3cc(OC)ccc3OC)nc(N)c2C#N)cc1
inactive: SR leukemia 43.9% | OVCAR-8 ovarian 39.5% | OVCAR-4 ovarian 48.4% | SK-OV-3 ovarian 62.9% | IGROV1 ovarian 58.7% | OVCAR-3 ovarian 53.7% | HS 578T breast 53.7% | NCI/ADR-RES ovarian 52.4% | T-47D breast 54.4% | BT-549 breast 24.7% | MDA-MB-435 melanoma 46.8% | SW-620 colon 65.5% | MCF7 breast 38.9% | HCT-116 colon 35.1% | HCC-2998 colon 76.6% | KM12 colon 71.7%

COc1ccc(C(=O)CC(CC(=O)c2ccc(OC)cc2)c2c(C)nn(-c3ccccc3)c2Cl)cc1
inactive: OVCAR-5 ovarian 91.8% | OVCAR-4 ovarian 101% | SK-OV-3 ovarian 109% | IGROV1 ovarian 104% | OVCAR-3 ovarian 115% | HS 578T breast 94.4% | NCI/ADR-RES ovarian 95.5% | T-47D breast 109% | BT-549 breast 92% | MDA-MB-435 melanoma 91.9% | MCF7 breast 95.4% | HCT-116 colon 88.9% | HCC-2998 colon 109% | KM12 colon 98%

COc1cc2nc(SCC(=O)Nc3cc(OC)c(OC)c(OC)c3)n(Cc3ccccc3)c(=O)c2cc1OC
active: OVCAR-8 ovarian -4.94%
inactive: OVCAR-5 ovarian 93.7% | OVCAR-4 ovarian 48.1% | SK-OV-3 ovarian 47.4% | IGROV1 ovarian 75.5% | OVCAR-3 ovarian 69.7% | HS 578T breast 24.9% | T-47D breast 73.5% | BT-549 breast 14% | MDA-MB-435 melanoma 76.2% | SW-620 colon 91% | MCF7 breast 82.6% | HCT-116 colon 52.1% | HCC-2998 colon 77.2% | KM12 colon 77.8%

CC1(C)N=C(N)N=C(N)N1c1cccc(C#N)c1
inactive: OVCAR-8 ovarian 33.8% | OVCAR-5 ovarian 51% | OVCAR-4 ovarian 97.3% | SK-OV-3 ovarian 82.9% | IGROV1 ovarian 42.6% | OVCAR-3 ovarian 60.7% | HS 578T breast 88.2% | NCI/ADR-RES ovarian 75% | T-47D breast 99.7% | BT-549 breast 81.6% | MDA-MB-435 melanoma 36.2% | SW-620 colon 29.9% | MCF7 breast 52% | HCT-116 colon 17.1% | HCC-2998 colon 58.4% | KM12 colon 47.7%
